Measurements reported in PubChem BioAssay (NCATS).
Several values for one entry are separate records, joined by “and”; a condition that tells them apart may be missing. Identical values can stand only once. Inconclusive results are not listed. Activity calls are given as the source filed them. The call rests on the fitted dose curve; in most records, active means well fitted inhibition curve with a large enough effect; inconclusive means small, poorly fitted or top-dose-only effect; inactive means no such curve, though single readings can be large or run the other way.

molecular target: Cytochrome P450 3A4 (Homo sapiens) (UniProt P08684); assay: qHTS Assay for Inhibitors and Substrates of Cytochrome P450 3A4 (AID 884); conditions: recombinant CYP3A4, Luciferin-PPXE luminescence; series mostly up to 57.1 µM; activity change, negative = inhibition: at the top concentration; further: nearly all actives have a fitted effect of over 50% in size
Protocol: NIH Molecular Libraries Screening Centers Network [MLSCN]
NIH Chemical Genomics Center [NCGC]
The P450 gene superfamily is involved in the metabolism and clearance of xenobiotics. This assay used human CYP3A4 to measure the dealkylation of luciferin-6' phenylpiperazinylyl (Luciferin-PPXE; […]) to luciferin. The luciferin is then measured by luminescence after the addition of a luciferase detection reagent. Luciferin-PPXE concentration in the assay was equal to its KM for CYP3A4. Inhibitors and some substrates limit the production of luciferin, and decrease measured luminescence.
NCGC Assay Protocol Summary:
Two uL of enzyme and substrate mix (final concentrations: 20nM CYP3A4, 25uM Luciferin-PPXE, 200mM KPO4) were dispensed into a white, solid bottom 1536-well microtiter plate. 23nL of compound was transferred by a pin tool. The plate was incubated at RT for 10 min. Two uL of an NADPH regeneration solution (Promega supplied reagent) was dispensed and the reaction was allowed to continue for 60 min at RT. Then the reaction was stopped by reconstituted luciferin detection buffer. After another 20 min of incubation the plate was read on the ViewLux (Perkin Elmer) at 60 sec exposure and 2x2 binning. This protocol was carried out with Promega-Glo reagents and further information can be found at http://www.promega.com/tbs/tb325/tb325.pdf. Data were normalized to the to AC100 inhibition (57 uM ketoconazole).
Keywords: P450, CYP3A4, Luciferase, MLSMR, MLSCN, NIH Roadmap, qHTS, NCGC
On the % scale 0 is the no-effect control and ±100 the full control effect; potency means the concentration at half of the fitted maximal effect.

Sequence of Cytochrome P450 3A4 (Homo sapiens) (P08684 whole entry, looked up): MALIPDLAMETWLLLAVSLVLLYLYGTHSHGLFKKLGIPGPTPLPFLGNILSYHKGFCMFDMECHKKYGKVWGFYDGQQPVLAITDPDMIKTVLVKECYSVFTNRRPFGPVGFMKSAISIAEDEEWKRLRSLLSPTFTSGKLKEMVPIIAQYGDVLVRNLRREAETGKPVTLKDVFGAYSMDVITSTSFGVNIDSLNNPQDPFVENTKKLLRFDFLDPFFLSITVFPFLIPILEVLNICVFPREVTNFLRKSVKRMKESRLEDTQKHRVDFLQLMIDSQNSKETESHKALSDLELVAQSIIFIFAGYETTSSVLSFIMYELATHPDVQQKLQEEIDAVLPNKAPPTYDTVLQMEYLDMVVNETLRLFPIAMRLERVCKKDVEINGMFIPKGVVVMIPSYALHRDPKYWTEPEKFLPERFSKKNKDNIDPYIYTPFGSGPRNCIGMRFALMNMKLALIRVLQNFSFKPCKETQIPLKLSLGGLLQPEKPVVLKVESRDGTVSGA

SMILES | Potency | activity change, negative = inhibition
COC(=O)c1ccc(C(NC(=O)OCc2ccccc2)/C(C)=C/[C@@H](C)C(=O)NCCc2c[nH]c3ccc(OC)cc23)cc1 (stereo not given in full) | 2 µM (active) | –
COC(=O)c1cccc(C23CC4(C2)[C@H](CN(Cc2ccc(C(F)(F)F)cc2)[C@@H]4c2ccccc2)C3c2ccccc2)c1 (stereo not given in full) | 12.6 µM (active) | –
COc1ccc(O[C@H]2C=C[C@@H](c3ccccc3)O[C@H]2CO/N=C2/c3cc(OC)ccc3O[C@@H](c3cccc(OC)c3)[C@H]2O)cc1 | 3.16 µM (active) | –
C=CC[C@@H]1C=C[C@H](Oc2ccc(C)cc2)[C@H](COC(=O)NCc2cccc3ccccc23)O1 | 3.16 µM (active) | –
COC(=O)c1ccc(C(NC(=O)OCc2ccccc2)/C(=C/[C@@H](C)C(=O)NCC2CC2)c2cccnc2)cc1 (stereo not given in full) | 2 µM (active) | –
CCC1=C2CC[C@H]3C(=O)NC(=O)[C@H]3[C@H]2[C@@]2(Cc3ccccc3)C(=NCC3CC3)OC(=O)N2C1=O | 15.8 µM (active) | –
COC(=O)c1ccc(C(NC(=O)OCc2ccccc2)/C(C)=C/[C@@H](C)C(=O)NCCN2CCOCC2)cc1 (stereo not given in full) | 3.16 µM (active) | –
COC(=O)NC(c1ccc(F)cc1)C(C(C)=O)C(=O)OC (stereo not given) | – | -15% [at 11.4 µM] (inactive)
CC(Cc1ccccc1)C(=O)Nc1ccccc1 (stereo not given) | – | -53.7% (inactive)
CC1CCC2C(=O)N3C(CCC(C)[C@@H]3c3ccc(-c4ccco4)cc3)C(=O)N2C1c1cccc(N2CCCC2=O)c1 (stereo not given in full) | – | 13.4% [at 11.4 µM] (inactive)
COCCNC(=O)C1(C)C=CC2(CCCCC2)N1C(=O)c1ccccc1 (stereo not given) | 15.8 µM (active) | –
COC(=O)c1ccc(C23CC4(C2)[C@H](CN(Cc2ccc(C(F)(F)F)cc2)[C@@H]4c2ccccc2)C3c2ccc(Cl)nc2)cc1 (stereo not given in full) | – | -28.9% (inactive)
COC(=O)NC(c1cccc(F)c1)C(C(C)=O)C(=O)OC (stereo not given) | – | -17.1% [at 11.4 µM] (inactive)
CC1(C)Oc2cc3c(cc2O1)OC(C)(C)O3 | – | -26.4% [at 11.4 µM] (inactive)
c1ccc(-c2ccc(CN3C[C@@H]4C(c5ccccc5)C5(c6ccccc6)CC4(C5)[C@H]3c3ccccc3)cc2)cc1 (stereo not given in full) | – | 7.2% (inactive)
COc1cc(O)c(C(=O)/C=C/c2ccccc2)c(O)c1 | – | -28.7% [at 11.4 µM] (inactive)
C[C@H](NC(=O)[C@@H]1C[C@H]1[C@@H](NC(=O)OCc1ccccc1)c1ccccc1)c1ccccc1 | 12.6 µM (active) | –
CC(O)CCCCCCC/C=C/C=C/C(N)=O (stereo not given) | – | -10.1% [at 11.4 µM] (inactive)
CCC[C@@H]1C[C@@]1(CCC)[C@@H](NP(=O)(c1ccccc1)c1ccccc1)c1ccc(C(=O)OC)cc1 | 3.16 µM (active) | –
COc1ccc(/C=C/C(=O)c2ccc(OC)cc2O)cc1 | 3.16 µM (active) | –

SMILES | Potency | activity change, negative = inhibition
COc1ccc(OC2C=CC(c3ccccc3)OC2CO)cc1 (stereo not given) | 3.98 µM (active) | –
CCC1=C2CC[C@H]3C(=O)N(c4ccccc4)C(=O)[C@H]3[C@H]2[C@@]2(Cc3ccccc3)C(=NCCOC)OC(=O)N2C1=O | 7.94 µM (active) | –
CC(=O)OCC1OC(c2cc(C)cc(C)c2)C=CC1OC(C)=O (stereo not given) | 3.16 µM (active) | –
CNC(=O)C1(C)C=CCN1C(=O)c1ccccc1 (stereo not given) | – | -17.9% (inactive)
COc1ccc(-c2coc3cc(OC4OC(CO)C(O)C(O)C4O)cc(O)c3c2=O)cc1 (stereo not given) | – | 0.599% (inactive)
COC(=O)c1ccc(C(NC(=O)OCc2ccccc2)/C(=C/[C@@H](C)C(=O)NCc2ccccc2)c2cccnc2)cc1 (stereo not given in full) | 3.98 µM (active) | –
COC(=O)CNC(=O)[C@@]1(C)C=C[C@@H](Cc2ccccc2)N1C(=O)OC | 12.6 µM (active) | –
CCC1=C2CC[C@H]3C(=O)N(c4ccccc4)C(=O)[C@H]3[C@H]2[C@@]2(Cc3ccccc3)C(=NCC3CC3)OC(=O)N2C1=O | 5.01 µM (active) | –
COC(=O)N1[C@H](C)C=C[C@]1(Cc1ccccc1)C(=O)NCCCNc1ncc(C(F)(F)F)cc1Cl | 6.31 µM (active) | –
COC(=O)c1ccc(C(NC(=O)OCc2ccccc2)/C(=C/[C@@H](C)C(=O)NCc2nc3ccccc3s2)c2cccnc2)cc1 (stereo not given in full) | 2 µM (active) | –
O=C1[C@H]2[C@H]3[C@H](O)[C@H](O)C/C(=N/OCc4ccccc4)[C@@H]3CC[C@@H]2C(=O)N1Cc1ccc2c(c1)OCO2 | 2 µM (active) | –
CC1(C(=O)O)C=CCN1C(=O)c1ccccc1 (stereo not given) | – | -12.8% (inactive)
O=C(OCC1OC(OC(=O)c2cc(O)c(O)c(OC(=O)c3cc(O)c(O)c(O)c3)c2)[C@@H](OC(=O)c2cc(O)c(O)c(OC(=O)c3cc(O)c(O)c(O)c3)c2)C(OC(=O)c2cc(O)c(O)c(OC(=O)c3cc(O)c(O)c(O)c3)c2)C1OC(=O)c1cc(O)c(O)c(OC(=O)c2cc(O)c(O)c(O)c2)c1)c1cc(O)c(O)c(OC(=O)c2cc(O)c(O)c(O)c2)c1 (stereo not given in full) | 3.98 µM (active) | –
CC1CN2C(CCC(C)C2c2ccc(Br)cc2)C(=O)O1 (stereo not given) | – | -15.8% [at 11.4 µM] (inactive) and -28.1% [at 11.4 µM] (inactive)
C=CC[C@@H]1C=C[C@H](O/N=C(\C)CCN2CCCc3nc(C)c(C)cc32)[C@H](CO)O1 | 2.51 µM (active) | –
Clc1ccc(C2[C@H]3CN(Cc4cccnc4)[C@H](c4ccccc4)C34CC2(c2ccccc2)C4)cn1 (stereo not given in full) | 2 µM (active) | –
COc1cccc([C@@H]2Oc3ccc(OC)cc3/C(=N/OC[C@@H](O)COCc3ccco3)[C@@H]2O)c1 | 3.16 µM (active) | –
COc1ccc(/C=C/N(CCc2ccc(OC)c(OC)c2)C(=O)C(F)(F)F)cc1 | 2 µM (active) | –
CCCCC#CC1C=CC(OC(C)=O)C(COC(C)=O)O1 (stereo not given) | 2.51 µM (active) | –
CC(Cc1ccccc1)C(=O)N[C@@H](CO)Cc1ccccc1 (stereo not given in full) | 15.8 µM (active) | –
